Experimental findings from ChEMBL document CHEMBL3988442, “University of Dundee, Small-Polar-MMV Screening Library” (2021) are described below.

For some assays here: Results with a measured potency or affinity are listed apart.

Common to all, as to set-up: scale not given: direction of the effect not stated beside the values
Test [1] has as its target Protein translocase subunit SecA (Escherichia coli (strain K12)) (UniProt P10408). As to the kind of experiment: Assay to Identify E. coli SecA ATPase Inhibitors. Type of test: functional. Particulars: 30 µM.
The target in test [2] is T1, Ubiquitin-activating enzyme e1, putative (Leishmania donovani (strain BPK282A1)) (UniProt E9BSI1).
T1 sequence (whole entry): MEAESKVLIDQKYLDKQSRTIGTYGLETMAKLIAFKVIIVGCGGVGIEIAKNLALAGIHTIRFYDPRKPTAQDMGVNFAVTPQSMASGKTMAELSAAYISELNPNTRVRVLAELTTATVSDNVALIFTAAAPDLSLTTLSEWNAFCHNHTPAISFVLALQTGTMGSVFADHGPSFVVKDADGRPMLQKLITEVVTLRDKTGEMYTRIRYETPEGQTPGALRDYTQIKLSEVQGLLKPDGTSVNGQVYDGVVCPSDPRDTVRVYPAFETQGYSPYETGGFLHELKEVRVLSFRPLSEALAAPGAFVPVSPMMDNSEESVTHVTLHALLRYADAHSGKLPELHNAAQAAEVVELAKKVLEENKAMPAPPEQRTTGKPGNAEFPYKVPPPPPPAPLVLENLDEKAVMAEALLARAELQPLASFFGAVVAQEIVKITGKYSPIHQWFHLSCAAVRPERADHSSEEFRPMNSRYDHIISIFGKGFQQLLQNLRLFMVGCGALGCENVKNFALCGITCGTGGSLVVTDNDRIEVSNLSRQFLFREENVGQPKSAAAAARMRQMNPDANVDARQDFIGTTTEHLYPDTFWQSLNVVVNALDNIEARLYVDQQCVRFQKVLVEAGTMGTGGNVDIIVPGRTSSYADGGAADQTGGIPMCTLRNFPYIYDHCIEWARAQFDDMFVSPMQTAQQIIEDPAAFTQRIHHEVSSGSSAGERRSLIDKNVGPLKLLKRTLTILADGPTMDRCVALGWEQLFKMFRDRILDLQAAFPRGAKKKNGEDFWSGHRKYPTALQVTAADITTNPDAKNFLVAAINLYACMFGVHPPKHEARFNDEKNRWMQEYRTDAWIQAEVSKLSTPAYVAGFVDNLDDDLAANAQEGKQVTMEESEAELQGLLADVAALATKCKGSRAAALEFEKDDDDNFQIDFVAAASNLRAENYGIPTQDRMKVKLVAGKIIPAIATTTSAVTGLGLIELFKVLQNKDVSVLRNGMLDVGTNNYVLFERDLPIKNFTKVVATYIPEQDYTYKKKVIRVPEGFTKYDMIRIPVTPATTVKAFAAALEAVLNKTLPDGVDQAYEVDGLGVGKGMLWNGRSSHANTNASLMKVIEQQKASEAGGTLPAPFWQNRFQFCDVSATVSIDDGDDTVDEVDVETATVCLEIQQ
As to the kind of experiment: Leishmania donovani Ubiquitin Activating Enzyme (LdE1). Type of test: functional. Particulars: 30 µM.

For test [3], the target named is Sialic acid-binding Ig-like lectin 9 (Homo sapiens) (UniProt Q9Y336). Nature of the test: Hs-Siglec9 ALPHAscreen SOP 20170721. As to conditions: 10 µM. (In general: Alpha assays give light when donor and acceptor beads are brought close together.)
Chain of Sialic acid-binding Ig-like lectin 9 (Homo sapiens) (Q9Y336 whole entry): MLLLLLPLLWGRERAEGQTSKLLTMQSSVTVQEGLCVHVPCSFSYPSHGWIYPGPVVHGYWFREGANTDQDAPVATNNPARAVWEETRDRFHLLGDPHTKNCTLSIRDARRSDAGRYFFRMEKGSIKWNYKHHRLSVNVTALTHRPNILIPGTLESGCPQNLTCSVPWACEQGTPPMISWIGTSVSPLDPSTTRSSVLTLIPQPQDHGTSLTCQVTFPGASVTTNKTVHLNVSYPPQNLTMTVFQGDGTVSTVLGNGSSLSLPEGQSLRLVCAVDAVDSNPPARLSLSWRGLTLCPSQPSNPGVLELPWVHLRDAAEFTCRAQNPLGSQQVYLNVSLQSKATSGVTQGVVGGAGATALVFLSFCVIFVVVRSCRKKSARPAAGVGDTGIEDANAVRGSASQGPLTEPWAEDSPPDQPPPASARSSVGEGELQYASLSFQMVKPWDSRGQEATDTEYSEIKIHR
A further test concerns Trypanosoma cruzi. As to the kind of experiment: Trypanosoma cruzi phosphomannomutase and mannose-1-phosphate guanylyltransferase assay. Type of test: functional. Particulars: 10 µM.
In test [4] the target is T2, Arginase-2, mitochondrial (Homo sapiens) (UniProt P78540).
T2 sequence (whole entry): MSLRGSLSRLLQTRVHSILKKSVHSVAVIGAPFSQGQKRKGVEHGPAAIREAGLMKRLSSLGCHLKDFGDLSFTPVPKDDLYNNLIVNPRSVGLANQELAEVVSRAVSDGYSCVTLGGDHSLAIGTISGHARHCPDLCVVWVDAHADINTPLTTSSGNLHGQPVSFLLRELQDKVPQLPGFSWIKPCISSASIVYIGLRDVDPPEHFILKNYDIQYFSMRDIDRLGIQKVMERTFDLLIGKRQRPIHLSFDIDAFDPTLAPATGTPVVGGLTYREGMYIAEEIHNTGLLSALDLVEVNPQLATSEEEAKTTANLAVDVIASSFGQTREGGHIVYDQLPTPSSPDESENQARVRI
As to the kind of experiment: in vitro enzyme assay to detect the production of urea directly proportional to the activity of Arginase II. Also: in the data most compounds retested in dose-response had high values. Particulars: 33.3 µM. Type of test: functional.

The target in test [5] is T3, Proteasome subunit beta (Trypanosoma cruzi) (UniProt O96673).
T3 sequence (whole entry): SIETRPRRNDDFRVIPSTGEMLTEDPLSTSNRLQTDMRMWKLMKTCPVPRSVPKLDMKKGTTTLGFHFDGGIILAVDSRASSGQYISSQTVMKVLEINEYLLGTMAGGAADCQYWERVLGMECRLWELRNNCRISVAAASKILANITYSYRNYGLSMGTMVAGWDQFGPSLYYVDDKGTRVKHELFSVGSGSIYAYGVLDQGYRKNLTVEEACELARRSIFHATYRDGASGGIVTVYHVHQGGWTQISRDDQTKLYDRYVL
As to the kind of experiment: Trypanosoma cruzi proteasome chymotrypsin-like activity (TcProtChymo) assay. Also: in the data most compounds retested in dose-response had high values. The format is functional. Particulars: 9.37 µM.

For another test, the species on record is Homo sapiens. As to the kind of experiment: To identify inhibition of the IFN signalling (Jak-Stat) pathway via expression of an eGFP reporter gene under the control of an IFN-stimulated response element (ISRE) containing MxA promoter. Type of test: functional. Particulars: 30 µM. For orientation: A reporter such as luciferase makes a cellular process visible.

The target of test [6] is T4, Tyrosyl-tRNA synthetase, putative (Trypanosoma cruzi (strain CL Brener)) (UniProt Q4DSP6).
T4 sequence (whole entry): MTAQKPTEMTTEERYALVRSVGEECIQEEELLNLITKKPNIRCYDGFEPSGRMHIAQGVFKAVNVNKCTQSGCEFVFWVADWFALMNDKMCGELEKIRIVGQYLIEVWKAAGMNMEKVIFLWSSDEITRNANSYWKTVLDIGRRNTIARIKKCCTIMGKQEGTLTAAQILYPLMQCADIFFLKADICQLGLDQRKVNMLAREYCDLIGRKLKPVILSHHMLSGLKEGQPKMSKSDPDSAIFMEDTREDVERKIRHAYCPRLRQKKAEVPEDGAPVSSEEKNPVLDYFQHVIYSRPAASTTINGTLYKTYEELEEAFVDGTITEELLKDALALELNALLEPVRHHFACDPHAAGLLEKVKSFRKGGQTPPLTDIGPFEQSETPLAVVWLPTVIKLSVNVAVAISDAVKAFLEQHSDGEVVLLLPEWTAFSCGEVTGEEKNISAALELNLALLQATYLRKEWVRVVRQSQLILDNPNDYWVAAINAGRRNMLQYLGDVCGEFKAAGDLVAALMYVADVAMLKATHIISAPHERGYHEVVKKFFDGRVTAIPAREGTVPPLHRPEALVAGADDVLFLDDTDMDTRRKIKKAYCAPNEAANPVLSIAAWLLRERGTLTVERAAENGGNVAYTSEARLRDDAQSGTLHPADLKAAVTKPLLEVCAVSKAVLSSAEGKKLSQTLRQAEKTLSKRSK
Nature of the test: Trypanosoma cruzi tyrosyl tRNA synthetase (TcYRS) _High Tyrosine SOP. Also: in the data most compounds retested in dose-response had high values. The format is functional. Particulars: 30 µM.

For test [7], the target named is T4, Tyrosyl-tRNA synthetase, putative (Trypanosoma cruzi (strain CL Brener)). Nature of the test: Trypanosoma cruzi tyrosyl tRNA synthetase (TcYRS) SOP. The format is functional. As to conditions: 30 µM.
Test [8] has as its target Chromo domain-containing protein 1 (Saccharomyces cerevisiae (strain ATCC 204508 / S288c) (Baker's yeast)) (UniProt P32657). Nature of the test: ScCHD-1 Enzyme Inhibition Assay. Also: in the data most compounds retested in dose-response had high values. Type of test: functional. As to conditions: 30 µM.

Chain of Chromo domain-containing protein 1 (Saccharomyces cerevisiae (strain ATCC 204508 / S288c) (Baker's yeast)) (P32657 whole entry, the tested form may be a part): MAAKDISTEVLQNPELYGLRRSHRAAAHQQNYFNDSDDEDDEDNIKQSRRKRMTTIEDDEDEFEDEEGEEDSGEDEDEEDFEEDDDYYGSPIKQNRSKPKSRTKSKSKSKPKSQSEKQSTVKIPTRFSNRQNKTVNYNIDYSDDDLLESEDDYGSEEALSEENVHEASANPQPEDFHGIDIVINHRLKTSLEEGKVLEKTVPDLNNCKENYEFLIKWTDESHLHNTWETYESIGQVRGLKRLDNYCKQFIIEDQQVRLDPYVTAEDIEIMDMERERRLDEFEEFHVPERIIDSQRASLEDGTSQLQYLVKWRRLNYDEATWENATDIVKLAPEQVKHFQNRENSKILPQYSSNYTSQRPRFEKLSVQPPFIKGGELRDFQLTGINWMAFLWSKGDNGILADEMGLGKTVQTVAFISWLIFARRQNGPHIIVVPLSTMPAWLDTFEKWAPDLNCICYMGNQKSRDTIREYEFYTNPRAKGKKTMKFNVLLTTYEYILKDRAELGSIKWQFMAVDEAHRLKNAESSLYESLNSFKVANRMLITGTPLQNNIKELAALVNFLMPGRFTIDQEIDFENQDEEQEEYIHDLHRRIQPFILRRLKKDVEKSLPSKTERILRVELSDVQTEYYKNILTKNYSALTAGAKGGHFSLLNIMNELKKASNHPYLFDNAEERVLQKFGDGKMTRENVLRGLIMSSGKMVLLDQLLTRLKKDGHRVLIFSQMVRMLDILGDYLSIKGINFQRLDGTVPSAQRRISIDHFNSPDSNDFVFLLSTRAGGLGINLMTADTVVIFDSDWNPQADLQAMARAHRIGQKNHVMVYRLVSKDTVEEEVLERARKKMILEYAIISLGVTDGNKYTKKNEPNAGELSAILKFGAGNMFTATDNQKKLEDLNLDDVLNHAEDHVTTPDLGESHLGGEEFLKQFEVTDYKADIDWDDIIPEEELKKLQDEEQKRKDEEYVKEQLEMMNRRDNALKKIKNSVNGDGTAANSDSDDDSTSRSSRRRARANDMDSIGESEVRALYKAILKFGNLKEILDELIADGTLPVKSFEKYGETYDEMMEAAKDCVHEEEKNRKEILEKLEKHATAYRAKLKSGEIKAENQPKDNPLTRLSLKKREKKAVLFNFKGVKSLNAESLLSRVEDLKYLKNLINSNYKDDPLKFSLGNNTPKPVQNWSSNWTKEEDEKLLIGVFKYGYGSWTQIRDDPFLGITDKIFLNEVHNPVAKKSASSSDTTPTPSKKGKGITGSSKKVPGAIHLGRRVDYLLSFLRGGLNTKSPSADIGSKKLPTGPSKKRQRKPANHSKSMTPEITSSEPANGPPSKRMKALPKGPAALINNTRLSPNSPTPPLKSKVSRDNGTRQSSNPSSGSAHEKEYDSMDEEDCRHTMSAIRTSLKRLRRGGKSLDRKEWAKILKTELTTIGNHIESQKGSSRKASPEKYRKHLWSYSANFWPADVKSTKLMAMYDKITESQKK
Chain of Protein translocase subunit SecA (Escherichia coli (strain K12)) (P10408 whole entry): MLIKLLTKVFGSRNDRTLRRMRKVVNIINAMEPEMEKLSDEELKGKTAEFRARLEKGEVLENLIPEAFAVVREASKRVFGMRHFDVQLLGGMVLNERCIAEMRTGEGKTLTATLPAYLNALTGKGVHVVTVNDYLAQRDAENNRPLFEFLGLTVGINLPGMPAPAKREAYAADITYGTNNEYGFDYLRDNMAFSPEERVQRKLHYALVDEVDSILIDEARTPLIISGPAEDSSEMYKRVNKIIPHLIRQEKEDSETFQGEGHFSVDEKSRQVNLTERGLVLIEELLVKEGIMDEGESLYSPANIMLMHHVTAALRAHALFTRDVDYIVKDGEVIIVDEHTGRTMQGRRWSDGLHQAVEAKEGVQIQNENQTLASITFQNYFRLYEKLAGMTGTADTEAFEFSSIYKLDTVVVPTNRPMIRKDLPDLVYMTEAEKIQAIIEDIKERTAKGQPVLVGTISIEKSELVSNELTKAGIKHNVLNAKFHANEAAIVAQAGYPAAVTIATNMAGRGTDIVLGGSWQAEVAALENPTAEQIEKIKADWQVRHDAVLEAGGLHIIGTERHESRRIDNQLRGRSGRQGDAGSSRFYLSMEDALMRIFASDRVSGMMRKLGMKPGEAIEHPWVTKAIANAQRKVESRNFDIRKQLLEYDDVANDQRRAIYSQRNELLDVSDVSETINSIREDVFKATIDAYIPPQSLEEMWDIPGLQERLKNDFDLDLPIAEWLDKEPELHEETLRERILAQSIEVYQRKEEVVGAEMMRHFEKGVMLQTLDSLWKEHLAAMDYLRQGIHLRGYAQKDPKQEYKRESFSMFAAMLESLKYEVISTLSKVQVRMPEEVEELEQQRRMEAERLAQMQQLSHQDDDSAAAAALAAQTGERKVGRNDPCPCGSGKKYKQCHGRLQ

In the case of `COCCN1CCN(Cc2ccc(F)c(C)c2)[C@H]2CS(=O)(=O)C[C@H]21`, the Percent Effect was -6.45% in [1]; 10.8% in test [2]; 28.9% in [3]; 12.3% in the test with Trypanosoma cruzi; 10.8% in [4]; 5.48% in test [5]. The Percent Effect in the test filed under Homo sapiens is -1.07%; in [6], 7.98%; in test [7], 17.1%; in [8] it was -4.27%.

As to `Cc1noc(Cl)c1CCC(=O)N1CCc2sccc2C1`, the Percent Effect in test [1] was -5.38%; in test [2] it was 18.7%; in test [3], 4.18%; in the test with Trypanosoma cruzi it was 0.201%; in test [4], -2.22%; in [5] it was 22.8%. Besides, the Percent Effect was 25.1% in the test listed under Homo sapiens, 5.79% in test [6], 17.9% in test [7] and -10.9% in test [8].

As to `CC(O)CN1CCC(CNCc2ccccc2Br)CC1` (stereo not given), the Percent Effect was -0.126% in test [1]; 10.3% in test [2]; -8.9% in test [3]; 11.4% with Trypanosoma cruzi; 1.23% in test [4]; 10.2% in [5]. For the same compound, the Percent Effect in the test filed under Homo sapiens was 8.18%; in test [6] it was 4.31%; in test [7] it was 20.5%; in test [8] it was -5.01%.

With `CC(C)NC(=O)C1CN(C(=O)N2CCCC2)CC12CCOCC2` (stereo not given), the Percent Effect in test [1] was -1.18%; in test [2], -3.9%; in test [3], -4.49%; with Trypanosoma cruzi it was -1.27%; in test [4], -4.45%; in test [5], -6.62%. Also, the Percent Effect turned out to be 5.24% in the test filed under Homo sapiens, 2.63% in test [6], 2.56% in test [7] and 2.05% in test [8].

Take `N#Cc1cccc(S(=O)(=O)NC(=O)COc2ccc3c(c2)CCC3)c1`: the Percent Effect in [1] was -4.11%; in [2], 12.8%; in [3], -9.11%; in the test with Trypanosoma cruzi it was 6.48%; in test [4] it was -0.82%; in test [5], 17%. In addition, the Percent Effect was 0.752% in the test filed under Homo sapiens, 0.478% in test [6], 20.5% in [7] and -4.5% in test [8].

Consider `COc1cccc(COCC(=O)N2CCCC(n3ccnc3C)C2)c1` (stereo not given), for which the Percent Effect is -2.06% in [1]; -5.13% in test [2]; -2.52% in test [3]; 4.6% in the test with Trypanosoma cruzi; 4.92% in test [4]; -4.35% in test [5]. Also, the Percent Effect in the test listed under Homo sapiens is 19.1%; in test [6] it was -3.35%; in test [7], 1.21%; in test [8] it was 2.95%.

Take `CN(Cc1nnc(C2CC2)o1)C1CCN(CCCc2cnn(C)c2)C1` (stereo not given): the Percent Effect was -0.864% in test [1]; 10.7% in test [2]; -3.87% in test [3]; -2.61% with Trypanosoma cruzi; -2.22% in test [4]; 22.1% in [5]. The Percent Effect was 18.5% in the test filed under Homo sapiens, 11.1% in test [6], 15.4% in test [7] and -5.79% in test [8].

Consider `CC(C)N(C)C(=O)CN1CCCC(c2ccc(C(=O)O)cc2)C1` (stereo not given), for which the Percent Effect in test [1] was -2.28%; in test [2], 18.9%; in test [3], -0.275%; in the test with Trypanosoma cruzi, 0.485%; in test [4], -66.1%; in test [5] it was 12.3%. Moreover, the Percent Effect in the test filed under Homo sapiens was 29.1%; in test [6], 5.85%; in test [7], 19.5%; in test [8], -6.15%.

As to `CC(C)c1nnc2n1CCN(C(=O)c1ccc3cc[nH]c3c1)C2`, the Percent Effect in test [1] was -6.11%; in test [2], 10.7%; in [3] it was 4.04%; in the test with Trypanosoma cruzi it was -1.61%; in test [4], 2.66%; in test [5], 1.27%. Besides, the Percent Effect in the test filed under Homo sapiens is 6.35%; in test [6], 5.79%; in [7], 12.8%; in test [8], -9.74%.

Turning to `COCC(C)NC(=O)c1cc(Br)c2c(c1)OCCO2` (stereo not given), the Percent Effect in test [1] is -0.916%; in [2], 5.33%; in test [3], 4.72%; in the test on Trypanosoma cruzi it was -4.82%; in [4] it was 8.43%; in test [5] it was 8.74%. For the same compound, the Percent Effect was 10.6% in the test filed under Homo sapiens, -2.63% in test [6], 2.56% in test [7] and -7.03% in test [8].

Consider `Cc1ccc(NC2CCN(C(=O)c3n[nH]c4ccccc34)CC2)nn1`, for which the Percent Effect was -2.85% in test [1]; 5.33% in test [2]; 0.786% in [3]; -5.62% in the test with Trypanosoma cruzi; 3.55% in [4]; -2.29% in test [5]. For the same compound, the Percent Effect in the test filed under Homo sapiens is 12.2%; in test [6], 3.68%; in [7] it was 5.13%; in test [8] it was -6.5%.
